HCV inhibitor = qHTS Assay for Inhibitors of Hepatitis C Virus (HCV). actives 3.4% (n = 340,000). Huh7.5.1 HCVcc-Cre infection, luciferase reporter, 44 h. Potency, µM (series often up to 41.8 µM), for the others: at the highest dose activity change, negative = inhibition, actives largely listed as inhibitors; also: potency is read from the fitted curve at half-maximal effect
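Seed cells (1,000/well) for 4 h; treat with compound and infect with HCVcc-Cre, moi about 0.5. Incubate 44 h, then detect luciferase activity.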
Vaccinia Venus = qHTS for Stage-Specific Inhibitors of Vaccinia Orthopoxvirus: Venus Reporter Primary qHTS | Vaccinia virus Venus reporter expression, fluorescence | Potency, µM (series often up to 36.5 µM), for inactives: at the highest dose activity change, negative = inhibition, actives largely listed as inhibitors | actives 0.46% (n = 330,000) | AID 720580, 2013; calls by dose curve; tested in A549 cells; also: potency is read from the fitted curve at half-maximal effect; nearly all actives have a fitted effect of over 30% in size
Sm TGR block = qHTS Assay for the Inhibitors of Schistosoma Mansoni Peroxiredoxins; Schistosoma mansoni thioredoxin glutathione reductase (TGR), Q962Y6; purified TGR, DTNB reduction, TNB absorbance 405 nm; Potency, µM (top dose mostly 114 µM), for the others: at the top dose activity change, negative = inhibition, usual class: inhibitors; actives 3% (n = 360,000); AID 485364, 2010; also: potency is read from the fitted curve at half-maximal effect; nearly all actives have a fitted effect of over 60% in size
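Kinetic colorimetric format: TGR-catalysed, NADPH-driven DTNB reduction monitored via TNB absorbance. Enzyme dispensed at 20 nM; compound exposure 15 min at room temperature before reaction start.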
FMDV antiviral = High Throughput Screening for Foot and Mouth Disease Virus Antivirals | FMDV antiviral cell-based qHTS | Potency, µM (titrated, usually from 57.9 µM), for the others: top-dose activity change, negative = inhibition, hits mostly inhibitors | actives 1.2% (n = 410,000); calls by dose curve; tested in HEK293T cells; also: read-out not given here; potency is read from the fitted curve at half-maximal effect; nearly all actives have a fitted effect of over 45% in size
HCMV inh = qHTS Assay for inhibitors of the human cytomegalovirus (HCMV); HFF cells, HCMV-luciferase reporter, 72 h; stronger effect = lower value; activity change, negative = inhibition, % at 57.5 µM; actives 4.5% (n = 410,000); in the data active = activity change below about -60%; inconclusive = no clear call, values can overlap the other calls; inactive = above about -39%
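Human foreskin fibroblasts infected with luciferase-reporter HCMV at MOI 1 PFU/cell, compounds at two doses. Luciferase measured 72 h post infection; normalized to buffer-only basal and Salinomycin (10uM) controls.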
VACV mCherry inh = qHTS for Stage-Specific Inhibitors of Vaccinia Orthopoxvirus: mCherry Reporter Primary qHTS; Potency, µM (series often up to 36.5 µM), inactives show at the top dose activity change, negative = inhibition, usual class: inhibitors; Vaccinia virus mCherry reporter infection, fluorescence; actives 0.63% (n = 310,000); calls by dose curve; tested in A549 cells; also: potency is read from the fitted curve at half-maximal effect; nearly all actives have a fitted effect of over 35% in size
Numbers without * were called inactive; i = inactive; ? = inconclusive; . = no result shown; + = active, no number; [ ] = another dose, or the depositor's remark. Compounds with a hit are over-represented: about 9.3% of the library has one in this group of screens. Unless noted, calls follow the shape of the dose curve; as a rule, active = well fitted curve in the direction sought with a large enough effect; inconclusive = small, poorly fitted or top-dose-only effect, or another doubt; inactive = no such curve, though single readings can be large; an effect the other way counts as inactive or inconclusive. % is scaled to controls: 0 for no effect and ±100 for the full control effect.

SMILES	HCV inhibitor	Vaccinia Venus	Sm TGR block	FMDV antiviral	HCMV inh	VACV mCherry inh
O=C(NCC1OCCc2ccccc21)c1ccco1 (stereo not given)	10%	-8%	32µM*	-1%	-7	.
O=C(O)CSc1cc(NS(=O)(=O)c2ccc(Br)cc2)c2ccccc2c1O	?	-20%	5.6µM*	?	-32	-25%
COc1ccc(N/C(C)=C/C(=O)c2ccccc2)cc1	10µM*	-15%	-1%	5%	-11	i
CSc1nc2cc(Cl)ccc2s1	6%	.	24%	29%	-17	.
O=C1S/C(=C\C=C\c2ccco2)C(=O)N1c1ccc(O)cc1	?	-14%	?	?	?	i
FC(F)(F)c1cccc(CN2CCN(c3ncccn3)CC2)c1	5%	.	.	-25%	11	.
CCCN(CCO)Cc1ccc(Cl)c(Cl)c1	0%	-6%	-13%	11%	14	-2%
CCN(CC)CCCN1C(=O)C(=O)/C(=C(/O)c2ccc3c(c2)OCCO3)C1c1ccc(C)o1 (stereo not given)	.	.	50µM*	.	-3	.
COC(=O)c1ccccc1-c1ccc(C(c2c(C)[nH][nH]c2=O)c2c(C)[nH][nH]c2=O)o1	12%	-14%	-1%	20µM*	-34	i
Cc1cc(C(=O)N2CCOCC2)c(C)o1	11%	7%	.	-8%	-99*	i
N#Cc1c(/N=C/c2c(O)n(Cc3ccco3)c(=O)[nH]c2=O)sc2c1CCCC2	-8%	4%	89µM*	5%	1	-13%
O=C(CN1CCN(c2ncccn2)CC1)N1CCCc2c1c(=O)oc1ccc(O)cc21	7%	?	?	2%	-18	.
COc1ccc(/C=N/NC(=O)CN(c2ccc(OC)cc2)S(=O)(=O)c2ccccc2)cc1	-24%	.	1%	2%	-16	.
COc1ccc(-c2nc(S(=O)(=O)c3ccccc3)c(N3CCOCC3)o2)cc1	6%	.	40µM*	1%	-22	.
CC(C)c1nc2sc3c(SCC(=O)NCc4ccco4)ncnc3c2c2c1CCC2	?	14µM*	25µM*	?	12	.
Cc1cccc(OCC(=O)Nc2ccc3c(c2)nc(CCN2CCN(c4ccccn4)CC2)n3C)c1	6.3µM*	.	-6%	32µM*	+	.
Cc1ccc(-n2sc3cc(F)ccc3c2=O)c(C)c1	.	?	.	?	-70*	-13%
COc1ccc(NC(=O)c2c(NCc3sccc3C)sc3c2CCCC3)c(OC)c1	.	-16%	?	69%	-15	-10%
O=C(Nc1ccc(Cc2ccncc2)cc1)c1ccc(Cl)c([N+](=O)[O-])c1	-21%	-12%	9%	28µM*	-21	.
O=C(CN(Cc1ccccc1)S(=O)(=O)c1ccccc1)NC1CC1	-5%	-7%	3%	.	-28	i
CC(=O)c1cn(CC(=O)Nc2cccc(C)c2C)c2ccccc12	?	-26%	5%	?	-70*	-19%
COC(=O)COc1cccc2c(=O)n(CC(=O)NCc3ccc(F)cc3)ccc12	-8%	-20%	-1%	-17%	-24	-4%
O=C(CCN1CCc2ccccc2C(c2ccccc2)C1)c1ccc2c(c1)OCCO2 (stereo not given)	?	-26%	0.56µM*	-5%	27	?
COc1ccccc1CN(C)C(=O)c1cccc(S(=O)(=O)N2CCCc3ccccc32)c1	10µM*	-14%	2%	7%	-36	-28%
CCCc1nc2ccc(Br)cn2c1Cc1ccccc1	.	-11%	.	13%	-20	i
O=[N+]([O-])c1cnc(Nc2ccc(Cl)cn2)c([N+](=O)[O-])c1	11µM*	2%	0%	-26%	3	?
CCn1c(SCc2nc(-c3ccccc3)no2)nnc1-c1cccs1	-19%	.	-5%	-11%	9	.
O=C(NCc1cccnc1)NC1(C(F)(F)F)Oc2ccc(Cl)cc2O1 (stereo not given)	10µM*	?	-23%	?	.	?
O=C(Nc1ccc(C(=O)NCC2CCN(Cc3ccccc3F)CC2)cc1)C1=CSCCO1	-9%	.	-2%	6%	-16	.

Screens (PubChem BioAssay)
